# Source: PubChem (several laboratories)
# Only some compounds are listed: those with a hit (about 5.6% of all), similar ones and a draw of the others.
# PfG6PD inh: PfG6PD (Plasmodium falciparum) enzyme inhibition | PfGluPho enzyme, NADPH resazurin-diaphorase fluorescence | hit rate 0.78% among 350,000 | inhibition, % at 20 µM;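 active means inhibition reaching at least a set limit at 20 µM in the primary screen, cut at about 59% in these data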;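 further: 0% = DMSO wells with substrate and 100% = DMSO wells lacking glucose-6-phosphate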
# ALR inh: blocks human ALR sulfhydryl oxidase activity. P55789. purified ALR, DTT oxidation, H2O2 HRP-luminol luminescence. inhibition, % (concentration not given with the values). hit rate 3.8% among 290,000. AID 485317;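 active means mean replicate inhibition above about 79%, with every replicate also reaching it, limit read from the data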
# PfM18AAP inh-1: blocks P. falciparum M18 aspartyl aminopeptidase. recombinant PfM18AAP, H-Glu-NHMec fluorogenic cleavage. inhibition, % at 7.35 µM. hit rate 1.2% among 290,000;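 active means inhibition above the campaign mean inhibition over all tested compounds plus 3 SD, cut at about 28% in these data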;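 further: 0% = plate median of test compound wells and 100% = 2 mM ZnCl2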
# Cardio protect: protects H9c2 cardiomyocytes from peroxide injury; protection from H2O2 cell death, % at 20 µM; H2O2 injury protection, ATPLite, 2 h; hit rate 0.63% among 360,000;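 active means compounds giving at least 50% protection of heart cells from peroxide-induced death in the single-dose screen, raw or plate-pattern-corrected value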;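 further: 0% = DMSO wells with peroxide and 100% = DMSO wells without peroxide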
# PHOSPHO1 inh: blocks human PHOSPHO1 phosphatase activity; inhibition, % at 13.3 µM; recombinant PHOSPHO1, absorbance phosphatase assay; hit rate 1.1% among 290,000; AID 1565; in the data active means inhibition above about 60%
# Target sequence (Q8TCT1 whole entry, looked up): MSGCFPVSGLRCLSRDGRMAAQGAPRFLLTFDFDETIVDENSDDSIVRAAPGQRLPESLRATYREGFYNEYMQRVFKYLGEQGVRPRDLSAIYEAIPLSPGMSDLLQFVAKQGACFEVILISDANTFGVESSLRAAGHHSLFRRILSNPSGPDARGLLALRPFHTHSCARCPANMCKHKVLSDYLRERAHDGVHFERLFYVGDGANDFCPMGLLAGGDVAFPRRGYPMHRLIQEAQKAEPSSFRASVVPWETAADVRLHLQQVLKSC
# PfM18AAP inh-2: PfM18AAP inhibition, confirmation | AID 2170 | inhibition, % at 7.35 µM | shares compounds with PfM18AAP inh-1 | recombinant PfM18AAP, H-Glu-NHMec fluorogenic cleavage | hit rate 28% among 2,400;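 active means mean inhibition over replicate wells above the hit cutoff set for the earlier primary screen, cut at about 29% in these data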;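 further: 0% = median of test compound wells and 100% = 2 mM ZnCl2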
# CTSL1 confirm: Cathepsin L (human) inhibition, confirmation | inhibition, % at 5.96 µM | 2,400 tested, under 10 active | AID 2178 | shares compounds with PfM18AAP inh-1 | purified cathepsin L1, Z-Leu-Arg-MCA fluorescence;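 active means average inhibition across replicates above the hit cutoff set in the earlier primary screen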;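 further: 0% = median of test compound wells and 100% = Z-Phe-Ala-diazomethylketone 1 µM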
# Target sequence (P07711 whole entry, looked up): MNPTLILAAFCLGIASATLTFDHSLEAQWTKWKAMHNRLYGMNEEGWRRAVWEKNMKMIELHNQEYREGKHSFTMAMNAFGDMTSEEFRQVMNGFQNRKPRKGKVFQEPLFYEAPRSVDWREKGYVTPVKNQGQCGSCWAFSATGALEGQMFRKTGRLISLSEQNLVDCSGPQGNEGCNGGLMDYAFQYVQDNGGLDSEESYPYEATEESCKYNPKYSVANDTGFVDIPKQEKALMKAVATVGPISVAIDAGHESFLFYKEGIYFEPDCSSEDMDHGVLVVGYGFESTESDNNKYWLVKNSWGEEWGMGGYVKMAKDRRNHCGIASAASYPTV
# The depositor's hits bear a star; nt = not tested or not shown.
SMILES,PfG6PD inh,ALR inh,PfM18AAP inh-1,Cardio protect,PHOSPHO1 inh,PfM18AAP inh-2,CTSL1 confirm
COc1cc(/C=N/N(c2ccccc2)c2ccccc2)ccc1O,-10,nt,13,-23,nt,nt,nt
O=c1[nH]sc2ccccc12,65*,nt,50*,-39,12,30*,2
Cc1cc(=O)oc2c(C)c(OCC(=O)N3CCN(c4cccc(Cl)c4)CC3)ccc12,-12,-4,0,4,32,nt,nt
CSc1ccc(CN(C)CC(=O)NC(=O)NCCC2=CCCCC2)cc1,0,nt,nt,-9,nt,nt,nt
COc1ccccc1OC(=O)CCc1nc2ccccc2s1,41,-4,38*,-4,7,-9,-1
Cc1nnc(N/N=C/c2c(Cl)cccc2Cl)n1N,21,-16,51*,4,37,-52,4
Cc1ccc(-n2sc3ccccc3c2=O)cc1S(=O)(=O)N1CCCCC1,127*,nt,40*,-22,30,66*,-1
Nc1nncn1C(=O)c1ccc(Cl)cc1Cl,7,6,37*,12,46,51*,-1
C[C@H]1CNC(=O)c2c(C(=O)N[C@@H](Cc3c[nH]c4ccccc34)C(=O)OC(C)(C)C)ncn21,12,nt,nt,1,nt,nt,nt
Cc1ccsc1/C=c1\sc2ncnn2c1=O,4,-2,87*,-1,39,55*,4
O=C(NC1CCCCCC1)c1ccc(Br)o1,1,6,-4,1,30,nt,nt
NS(=O)(=O)c1ccc(NNC(=O)c2sccc2Cl)cc1,13,15,52*,2,-64,28,-8
O=c1c2cn[nH]c2[nH]c(=S)n1-c1ccccc1Cl,2,14,37*,0,-22,21,1
COCCNC(=O)C1(C)CCN(C(=O)c2cc(C)nn2C(C)(C)C)C1 (stereo not given),nt,nt,nt,0,nt,nt,nt
Cc1cc(C)c2c(N)c(C(=O)NCc3ccco3)sc2n1,-2,14,36*,-2,5,-55,-4
CC(/C=N/n1c(-c2cc(C)[nH]n2)n[nH]c1=S)=C\c1ccco1,43,98*,36*,0,36,-26,-2
O=C(Nn1cnnc1)c1ccc(Cl)c(Cl)c1,-6,17,52*,0,19,50*,2
O=C(NCc1ccc2c(c1)OCO2)c1nc(S(=O)(=O)Cc2ccccc2F)ncc1Cl,29,3,-17,-16,22,nt,nt
Cc1ccccc1NC(=S)c1ccc2ccccc2n1,45,-3,41*,-5,-36,-24,3
COc1ccc(NC(=O)COC(=O)c2ccc(S(=O)(=O)N3CCCCC3)cc2)c(OC)c1,-2,nt,nt,7,nt,nt,nt
Cn1c(=O)c2c(ncn2CC(=O)OCC(=O)Nc2cccc(C#N)c2)n(C)c1=O,-2,nt,nt,9,nt,nt,nt
Oc1ccc(-c2n[nH]c(=S)n2-c2ccc3c(c2)OCCO3)cc1,46,nt,18,-7,-4,nt,nt
Oc1ccccc1N=Cc1ccc[nH]1,4,31,35*,-21,6,17,-1
O=C(COc1ccccc1C(=O)N/N=C\c1ccc(O)c(O)c1)N/N=C/c1ccc(O)c(O)c1,38,99*,76*,54*,30,74*,0
N#CCCN(Cc1ccccc1)C(C(=O)NC1CCCCC1)c1ccnc2ccccc12 (stereo not given),nt,nt,nt,7,nt,nt,nt
SMILES,PfG6PD inh,ALR inh,PfM18AAP inh-1,Cardio protect,PHOSPHO1 inh,PfM18AAP inh-2,CTSL1 confirm
CCOC(=O)c1c(N)sc2c1C1CCN2CC1,4,98*,50*,-2,31,10,3
O=C(CSc1ncn[nH]1)Nc1nnc(-c2ccccc2)s1,-19,4,64*,2,-27,66*,2
O=C(COc1ccccc1)N/N=C/c1ccc([N+](=O)[O-])o1,14,-32,39*,14,-6,-20,7
CC1(C)Cc2c(sc3nc(=S)[nH]c(N)c23)CO1,nt,-12,32*,nt,-46,-11,5
O=C(O)C1OC(Oc2cc3oc(-c4ccccc4)cc(=O)c3c(O)c2O)C(O)C(O)C1O (stereo not given),16,-1,44*,4,11,13,-1
CCN(CC)S(=O)(=O)c1ccc(C(=O)Nn2cnnc2)cc1,-19,-20,81*,-3,16,75*,7
COc1ccc(C(=O)Nc2ccc(/C(C)=N/NC(=O)c3ccccc3O)cc2)cc1OC,3,nt,37*,-2,5,-52,9
CCOC(=O)C1CCN(C(=O)CNC(=O)c2nn(-c3ccc(OC)cc3)c(=O)c3ccccc23)CC1,-24,0,1,-9,15,nt,nt
CCOc1ccccc1NC(=O)C1CCCN(S(=O)(=O)c2ccc(-n3cnnn3)cc2)C1 (stereo not given),-9,-7,-2,1,42,nt,nt
CCN1CCN(C(=S)c2ccc(OCC(=O)NCc3ccccc3)cc2)CC1,46,5,39*,-9,34,-7,3
O=C(CS(=O)(=O)c1ccccc1)Nc1nccs1,5,nt,-2,-1,26,nt,nt
Fc1ccc(CNc2ccc(CNc3ncn[nH]3)cc2)cc1,-12,nt,32*,-1,-28,-26,-1
COc1ccccc1NS(=O)(=O)c1cc(NC(=O)c2sccc2C)ccc1N1CCCC1,49,-3,56*,2,-83,8,-2
COc1cc(CNc2ncnc3c2ncn3[C@H]2CN(Cc3ccc(Cl)cc3)C[C@@H](CO)O2)cc(OC)c1OC,nt,nt,nt,0,nt,nt,nt
Cc1cc(F)ccc1S(=O)(=O)Nc1ncnc2sccc12,-9,-8,-16,7,24,nt,nt
CCn1nc(NS(=O)(=O)c2ccc([N+](=O)[O-])cc2)c2cc3cccc(C)c3nc21,-7,44,5,-5,28,nt,nt
CC(C)(C)OC(=O)NCCc1n[nH]c(=S)o1,6,35,8,2,28,nt,nt
COc1ccccc1N1CCN(C(=O)c2ccc3ncsc3c2)CC1,26,nt,nt,-4,nt,nt,nt
Cc1[nH]c2ccccc2c1C(=O)C(=O)Nc1ccc2c(c1)OCO2,-9,-5,6,1,-14,nt,nt
O=C1CCC2(CCCCC2)N1,4,nt,nt,-2,nt,nt,nt
CCSc1ccccc1C(=O)Nc1ccc(S(=O)(=O)NC(C)=O)cc1,7,96*,32*,12,39,-33,5
Cc1nn(CCc2n[nH]c(=S)n2C2CCCCC2)c(C)c1Br,33,2,1,4,-8,nt,nt
NC(=Nc1ccccc1)N(c1ccccc1)c1ccccc1,2,nt,nt,1,nt,nt,nt
